Records with an inconclusive call do not appear. Active and inactive are the calls of the source. Rule for the calls: active = hit-call score of the fitted dose curve at least 0.9, where 1 is the maximum; inconclusive = response in the unintended direction; inactive = score below 0.9.

Consider 40 molecules from PubChem BioAssay (EPA / NIEHS).

This experiment can be described thus: TOX21_TRB_BLA_Agonist_Followup_viability: Viability Assessment in the Tox21 Thyroid Hormone Receptor beta Agonism Beta-lactamase (BLA) Follow-Up Assay (AID 2283956). The text has this: The GeneBLAzer TRb-UAS-bla HEK293T assay kit for human TRb (ThermoFisherScientific Catalog No. K1684) was used as a secondary assay for specificity (TRb-bla). This assay contained the ligand-binding domain (LBD) of the human TRb fused to the DNA-binding domain of GAL4 stably integrated in the GeneBLAzer UAS-bla HEK293Tcell line. The reporter gene, b-lactamase, is under the transcriptional control of a UAS that binds the GAL4 DNA-binding domain. A cell viability assay was run in parallel for these cells as well using the CellTiter-Glo viability assay kit.TOX21_TRB_BLA_Agonist_Followup_viability is a component of the TOX21_TRB_BLA_Agonist_Followup assay. This component measures cell viability using the CellTiter-Glo Luciferase-coupled ATP quantitation.The assay component endpoint TOX21_TRB_BLA_Agonist_Followup_viability was analyzed with bidirectional fitting relation to DMSO as the negative control and baseline of activity. Using a type of viability reporter, loss-of-signal activity can be used to understand changes in viability. To generalize the intended target to other relatable targets, this assay endpoint is annotated to cell cycle, where the subfamily is cytotoxicity.
Cell Media Required: Growth (90% DMEM/F-12, 10% Fetal Bovine Calf Serum, 100U/ml Penicillin, 100 ug/ml Streptomycin), Assay (10ng/mL sodium selenite, 10 ug/mL humanapo-transferrin, 10 uM ethanolamine, 10 ug/mL insulin, 500 ug/mL bovine serum albumin (BSA))Assay Protocol: TRb-bla cells were dispensed at 3,000 cells/well in 5 uL of the assay medium containing phenol red-free DMEM with 2% charcoal-stripped FBS in 1,536-well black-wall/clear-bottom plates using an FRD. After 5-h incubation at 37C/5% CO2 for cell attachment to the well bottom, 23nL of follow-up compounds dissolved in DMSO, 11 concentrations in triplicate, and the positive control (T3; agonist format) were transferred to the assay plates using a Pintool station. The assay plates were incubated at 37C/5% CO2 for 18h. One microliter LiveBLAzer FRET-B/G CCF4-AM substrate was added to each well using an FRD. After 2-h incubation at room temperature, the fluorescence intensity was measured using an Envision plate reader. Data were expressed as the ratio of 460:530nm. The cytotoxicity of the compounds was measured in the same plates by adding 4 uL of CellTiter-Glo reagent to each well and incubating the plates at room temperature for 30 min. The luminescence intensity was measured using a ViewLux plate reader.For the luciferase reporter gene assay, 5 uL/well (agonist format) and 4 uL/well (antagonist format) ONE-Glo reagent (Promega Corporation) was added using an FRD and after 30-min incubation at room temperature, the luminescence intensity was measured using a ViewLux plate reader. Data were expressed as relative fluorescence units (cell viability assay) and relative luminescence units (luciferase reporter assay).
In the case of `CC1=C(/C=C/C(C)=C\C=C\C(C)=C\C(=O)O)C(C)(C)CCC1`, the molecule was classed as inactive.
For `CNC(=O)ON=C(CSC)C(C)(C)C`, the molecule was classed as inactive.
Then `C=C(NC(=O)C(=C)NC(=O)c1csc(C2=NC3c4csc(n4)C4NC(=O)c5csc(n5)C(C(C)(O)C(C)O)NC(=O)C5CSC(=N5)/C(=C/C)NC(=O)C(C(C)O)NC(=O)c5csc(n5)C3(CC2)NC(=O)C(C)NC(=O)C(=C)NC(=O)C(C)NC(=O)C(C(C)CC)NC2C=Cc3c(C(C)O)cc(nc3C2O)C(=O)OC4C)n1)C(N)=O` (stereo not given), with “inactive”; and `CCCN(CCC)C(=O)SCC`, with “inactive”.
The same measure for `NCC(=O)CCC(=O)O`: “inactive”; for `N[C@@H](Cc1cc(I)c(Oc2cc(I)c(O)c(I)c2)c(I)c1)C(=O)O`: “inactive”.
Then `CSCC[C@H](NC(=O)[C@H](Cc1ccc(OS(=O)(=O)O)cc1)NC(=O)[C@@H](N)CC(=O)O)C(=O)NCC(=O)N[C@@H](Cc1c[nH]c2ccccc12)C(=O)N[C@@H](CCSC)C(=O)N[C@@H](CC(=O)O)C(=O)N[C@@H](Cc1ccccc1)C(N)=O`, with “inactive”; and `CC(CCO)CCCC(C)(C)O` (stereo not given), with “inactive”; and `O=Cc1ccccc1S(=O)(=O)O`, with “inactive”.
Turning to `C[Si](C)O[Si](C)(C)O[Si](C)(C)O[Si](C)C`, the outcome was inactive.
With `CCCCCCC(O)CO` (stereo not given), the molecule was classed as inactive.
Then `CC(C)=CCC/C(C)=C\CO`, with “inactive”; and `Nc1ncn([C@H]2C[C@H](O)[C@@H](CO)O2)c(=O)n1`, with “inactive”; and `COc1cc(C)c(/C=C/C(C)=C/C=C/C(C)=C/C(=O)O)c(C)c1C`, with “inactive”.
The same measure for `O=C(O)Cc1cc(I)c(Oc2ccc(O)c(I)c2)c(I)c1`: “inactive”; for `CC1=C(/C=C/C(C)=C/C=C/C(C)=C/C(=O)O)C(C)(C)CCC1`: “inactive”.
The same measure for `O=C(c1ccccc1)c1ccc(O)cc1O`: “inactive”; for `OCCCCC(O)CO` (stereo not given): “inactive”; for `O=C(O)CCCCCCNC1c2ccccc2CCc2ccccc21`: “inactive”.
Take `NC(CO)(CO)CO`: the molecule was classed as inactive.
Then `CC(C)(C)CC(C)(C)c1ccc(O)c(Cc2ccc(Cl)cc2Cl)c1`, with “inactive”; and `C[C@]12CC[C@H]3C(=CCc4cc(O)ccc43)[C@@H]1CCC2=O`, with “inactive”.
Turning to `CC(C)CC(=O)O`, the call was inactive.
On to `CCCCCCCCCCC`, for which the outcome was inactive.
The same measure for `CC(=O)Nc1ccc(C(=O)CCl)cc1`: “inactive”; for `CCNc1nc(N)nc(Cl)n1`: “inactive”.
The same measure for `CC(C)CCCCCCCOC(=O)c1ccccc1C(=O)OCCCCCCCC(C)C`: “inactive”; for `Cc1cc(C)nc(NS(=O)(=O)c2ccc(N)cc2)n1`: “inactive”; for `COc1ccc(OC)c([C@@H](O)[C@H](C)N)c1`: “inactive”.
The same measure for `CCCCCCC(C)O` (stereo not given): “inactive”; for `O=c1[nH]cnc2c1ncn2[C@H]1CC[C@@H](CO)O1`: “inactive”.
Take `O=C(O)Cc1cc(I)c(Oc2cc(I)c(O)c(I)c2)c(I)c1`: the molecule was classed as inactive.
Then `N[C@@H](Cc1ccc(Oc2cc(I)c(O)c(I)c2)c(I)c1)C(=O)O`, with “inactive”; and `CCC(C)c1cc(C(C)(C)C)c(O)c(C(C)(C)C)c1` (stereo not given), with “inactive”.
Then `COC(=O)c1ccc(I)cc1S(=O)(=O)NC(=O)Nc1nc(C)nc(OC)n1`, with “inactive”; and `Nc1ccc(S(=O)(=O)Nc2nccs2)cc1`, with “inactive”; and `CC(C)(C)c1cc(C(C)(C)C)c(O)c(C(C)(C)C)c1`, with “inactive”.
The same measure for `Cc1cc(-n2c(=O)[nH]c(=O)n(C)c2=O)ccc1Oc1ccc(S(=O)(=O)C(F)(F)F)cc1`: “inactive”.
Take `C=C(c1ccc(C(=O)O)cc1)c1cc2c(cc1C)C(C)(C)CCC2(C)C`: the molecule was called inactive.
Then `Oc1ccccc1`, with “inactive”.
